# Laboratory results taken from PubChem BioAssay AID624342 (National Center for Advancing Translational Sciences (NCATS), 2012).
# Active and inactive are the calls of the source. The call rests on the fitted dose curve.
# Assay: qHTS for Inducers of the Endoplasmic Reticulum Stress Response (ERSR) in Human Glioma: Hit Validation
# Conditions: U87-MG GRP78 promoter luciferase reporter, 16 h
# From the text: Primary protein unfolding takes place for many diseases, including diabetes and hypoxia, , and triggers a reaction in the cells called ER stress response (ERSR). ). ERSR is designed as a repair mechanism, but ultimately leads to cell death via apoptosis if conditions triggering protein unfolding persist (1). The molecular clue to ERSR activation is the enhancement of the expression of key molecular chaperones, including the glucose regulated protein (GRP) 78. GRP78 is the main sensor for protein folding and the main actuator of the ERSR. In a collaboration between the Southern Research Institute and the NIH Chemical Genomics Center, a cell based screen was developed that reliably uses GRP78 as a sensor to identify small molecules as inducers of ERSR. In resting conditions, GRP78 binds proteins and acts as a natural repressor. Once unfolded proteins are present in the ER, GRP78 releases some of the repressors and binds to the unfolded proteins. The release of the repressors executes the ERSR program. Using a human glioma cell line in a miniaturized, luminescent format, a high-throughput screen was developed to identify actuators of the ERSR. In this assay, the hits identified from primary screen are re-run using the same protocol. NIH Chemical Genomics Center [NCGC] NIH Molecular Libraries Probe Centers Network [MLPCN] MLPCN Grant: DA031669 Assay Submitter (PI): Maurizio Grimaldi, Southern Research Institute (1) Soboloff, J. and S. A. Berger (2002). "Sustained ER Ca2+ depletion suppresses protein synthesis and induces activation-enhanced cell death in mast cells." J Biol Chem 277(16): 13812-20.
# Stable transfected human glioma cell line, U87-MG, are dispensed at density 1000 cells/well into Greiner white solid bottom 1536-well assay plates. […] The assay plates will be incubated for 16 hours and developed by adding appropriate quantities of the Promega Bright Glo reagent. The plates will be incubated at room temperature for 10 minutes prior to being transferred into a ViewLux high-throughput CCD imager (PerkinElmer), wherein end-point measurements of luminescence are acquired.
row,Structure (SMILES),Potency
1,Cc1ccc(-c2cc(NC(=O)C(C)Oc3ccc(C)c(C)c3)on2)cc1 (stereo not drawn),30 µM (active)
2,CC(=O)N1CCOc2cc(S(=O)(=O)Nc3c(C)cccc3C(C)C)c(Cl)cc21,30 µM (active)
3,CC(C)Cc1nn2c(=O)cc(COC(=O)CNC(=O)c3ccc(C(C)(C)C)cc3)nc2s1,30 µM (active)
